The text below walks through data of PubChem BioAssay (NCI).

“And” between values parts separate entries of the source, which are not always exact repeats. Identical values can stand only once. About 83,000 compounds went through this panel and 20% of them were active in at least one assay; those are over-represented in the sample as a whole.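 The endpoint reported here, percent growth, reads 100 for growth as untreated, 0 for no net growth and -100 for all cells dead.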 The source made the active and inactive calls. The calls were made as follows: active = growth percent below 10; inactive = the rest.

The test system of this assay is HL-60(TB) leukemia. The assay can be described thus: NCI-60 one-dose screen, 48 h (100 = growth as untreated, 0 = no growth, -100 = all killed). The note with it: 10 µM unless noted.
As for `O=c1c2sc3ncccc3c2nnn1-c1ccccc1`, the growth is 106% (inactive).

Regarding `COc1ccc(/C=C/C(=O)/C=C(/C=C/c2ccc(OC)c(OC)c2)OB(F)F)cc1OC`, the growth was 19.7% (inactive).

Turning to `COc1cc(C2c3cc(OC(C)=O)c(OC)cc3CC3C(=O)OCC32)ccc1OC(C)=O` (centres undefined), the growth is 71.7% (inactive).

As to `CN(CCC(=O)/C(=C\c1ccccc1)c1ccc(Cl)cc1)Cc1ccccc1`, the growth was 41% (inactive).

In the case of `CCCCCOC(=O)c1ccc(NC(=O)CNCC(C)C)cc1`, the growth is 84.6% (inactive).

As for `COc1ccc(C(=O)N2NC(=O)/C(=C/c3ccc(Br)cc3)N=C2c2ccccc2)cc1`, the growth is 4.51% (active).

Consider `ON1CCCC1`, for which the growth is 82.3% (inactive).

`CCN(CC)CCCNc1ccnc2cc3ccccc3cc12`: the growth was 83.7% (inactive).

For the compound `Cc1ccc(C(=O)Nc2ccc(Cl)cc2C(=O)NCc2ccccc2)cc1`, the growth was 51.9% (inactive).

Take `Nc1nc2c(s1)CCc1cn(S(=O)(=O)c3ccccc3)cc1-2`: the growth was 70.6% (inactive) and 76.2% (inactive).

On to `N#CC1=C(N)Oc2cc(N)ccc2C1c1cccnc1` (centres undefined), for which the growth is 96.6% (inactive).

For the compound `O=S(=O)(NCCCNc1nccc(-c2c(-c3ccc(F)c(O)c3)nc3sccn23)n1)c1ccccc1`, the growth is 69.8% (inactive).

As to `O=C1NC(=S)NC(=O)C1=Cc1cccc(C=C2C(=O)NC(=S)NC2=O)c1`, the growth was 101% (inactive).

Consider `O=C1N[C@@H]2NC(=[N+]3CCOCC3)N[C@@H]2N1`, for which the growth was 98% (inactive).

Consider `CC(C)(C)NC(C1=CC(C)(C)c2ccccc2C1=O)c1ccccc1` (centres undefined), for which the growth was -45.2% (active).

With `CCC(C(=O)[C@@H](C)[C@@H](O)[C@H](C)[C@@H]1O[C@@H]([C@@H](CC)C(=O)ONC(=O)c2ccccc2)CC[C@@H]1C)[C@H]1O[C@]2(C=CC(=O)[C@]3(CC[C@@](C)([C@H]4CC[C@](O)(CC)[C@H](C)O4)O3)O2)[C@H](C)C[C@@H]1C` (some centres undefined), the growth was -63.9% (active).

As to `Cc1cc(NCc2cc(Nc3ccnc4cc(Cl)ccc34)ccc2F)nc(N2CCSCC2)n1`, the growth was -61.4% (active).

Take `Cc1nnc(-n2c(O)cc(=O)n(-c3ccccc3)c2=S)nc1/C=C/c1ccc(N(C)C)cc1`: the growth was 7.92% (active).

For the compound `O=S(=O)(Nc1ccc(Cl)cc1Cl)c1ccc(-c2cnc(C3CC3)o2)cc1`, the growth was -0.119% (active).

As for `CCOP(=O)(OCC)c1nc(-c2ccccc2)oc1NCc1cccnc1`, the growth was 102% (inactive).

Turning to `CCOC(=O)N1C/C(=C/c2ccc(OC)cc2)C(=O)/C(=C/c2ccc(OC)cc2)C1`, the growth was 16.7% (inactive).

As to `Cc1oc2nc[nH]c(=O)c2c1C(=O)/C=C/c1ccc(Cl)cc1`, the growth was -47.8% (active).

On to `OCCSc1ccc(Cl)cc1`, for which the growth is 131% (inactive) and 90.3% (inactive).

Consider `O=C1OC(c2ccc(-c3ccccc3)cc2)=C/C1=C/c1cccs1`, for which the growth was 75% (inactive).

As to `COc1cc(NC(=O)Nc2cnc(Nc3ccc(N4CCOCC4)cc3)nc2Oc2cccc(OC)c2)cc(OC)c1`, the growth is 22.8% (inactive).

With `C#CC(=O)Nc1cccc(Nc2nc3c(c(NCc4ccccc4)n2)CCCC3)c1`, the growth was -25.5% (active).

Take `COc1cnc2c(c1)C(=O)c1c-2n(CCCN2CCN(C)CC2)c(=O)c2cc([N+](=O)[O-])ccc12`: the growth was -54% (active).

With `C=CCn1c(C)nc2cc(Nc3nc(Nc4ccc5nc(C)n(CC=C)c5c4)nc4ccccc34)ccc21`, the growth is 84% (inactive).

Consider `CCCNc1nc(SC)nc(-c2cccc(N)c2)c1C#N`, for which the growth was 98.9% (inactive).

Consider `CCCCCCCC/C=C/CCCCCCCC1=NC(C)(C)CN1C(C)(C)CO`, for which the growth was -59.8% (active).

On to `O=c1[nH]c2cc(Cl)c(Cl)cc2o1`, for which the growth is 120% (inactive).

`Nc1ccc(N=Nc2ccc(O)cc2)c(N)n1`: the growth was 37% (inactive).

`C/C(=N\NC(=O)c1ccccc1O)c1cccc(/C(C)=N/NC(=O)c2ccccc2O)n1`: the growth is 6.42% (active).

Take `Nc1nc2c([nH]1)c1[nH]c3ccccc3c1c1[nH]c3ccccc3c21`: the growth was 25.5% (inactive).

On to `COc1cc(/C=C/C(C)=O)ccc1O`, for which the growth was 81% (inactive) and 77.8% (inactive).

On to `CCOC(=O)C(C)(CSSCC(C)(NC(=O)c1ccc2ccccc2c1)C(=O)OCC)NC(=O)c1ccc2ccccc2c1` (centres undefined), for which the growth is 98.8% (inactive).

Regarding `CC(C)(C)[Si](C)(C)OC1[C@@H](O[Si](C)(C)C(C)(C)C)[C@@H](CNC(=O)NC(=O)C(F)(F)F)O[C@H]1n1cnc2c(NC(=O)Nc3ccccc3)ncnc21` (some centres undefined), the growth was -52.6% (active).

As to `CSc1nc2c(c(=O)[nH]1)N=C1c3ccccc3C(=O)C1C(c1ccccc1)N2` (centres undefined), the growth is -34.8% (active).

For the compound `COC(=O)[C@H](Cc1cnc[nH]1)NC(=O)[C@@H](NC(=O)Nc1cc(C(F)(F)F)cc(C(F)(F)F)c1)C(C)C`, the growth is -62.5% [100 µM] (active).
